# Assay results: PubChem BioAssay (NCI)
# “And” between values parts separate entries of the source, which are not always exact repeats. Equal values may be shown once. This is part of a sample that, as a whole, favours compounds with a hit. Of some 83,000 tested, about 20% had one in any assay.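 Compound tested at a single concentration for 48 hours in 96-well plates; a percent growth value below 10 was scored as active.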 The source made the active and inactive calls.
# System: HL-60(TB) leukemia
# Test: NCI-60 one-dose screen, 48 h (100 = growth as untreated, 0 = no growth, -100 = all killed)
# Details: 10 µM unless noted
row,Structure (SMILES),growth
1,O=[N+]([O-])c1ccc(/C=N\NC(=S)Nc2ccc(F)cc2)cc1,114% (inactive) and 82.5% (inactive)
2,COc1cc(C2NC(c3ccc(Cl)cc3)C(C)C(=NC(=O)c3cnccn3)C2C)cc(OC)c1OC (configuration not stated),98.4% (inactive)
3,O=C(O)/C(=C\c1ccc(Cl)cc1)c1ccc(Cl)cc1,53.3% (inactive)
4,CC(=O)N1N=C(c2ccc(C(F)(F)F)cc2)CC1c1ccc2c(c1)OCO2 (configuration not stated),95.6% (inactive)
5,O=C1/C(=C/c2ccc(Cl)cc2)COc2ccc(O)c(O)c21,-11.7% (active)
6,C=C(C)[C@@H]1CC[C@]2(C(=O)NCC#CCN3CCN(C)CC3)CC[C@]3(C)[C@H](CC[C@@H]4[C@@](C)(CCC#N)[C@H](C(=C)C)CC[C@]43C)[C@@H]12,10.9% (inactive)
7,C=C(C)[C@@H]1CC[C@]2(C)[C@H](CC=C3[C@@H]4[C@@H](C)[C@H](C)CC[C@]4(C(N)=O)CC[C@]32C)[C@@]1(C)CCC#N,-28.7% [100 µM] (active)
8,COc1ccc(-c2cn[nH]c2-c2ccc(OC)c(O)c2)cc1,46.1% (inactive)
9,Cc1nn(-c2nc3ccccc3[nH]2)c2c1C(c1ccc(OCC(N)=O)cc1)CC(=O)N2 (configuration not stated),113% (inactive)
10,O=C1c2cc(I)ccc2Oc2cc([N+](=O)[O-])ccc2N1c1ccc(Cl)cc1F,55.9% (inactive)
11,CCOc1ccc(S(=O)(=O)c2ccc(C)cc2)c2c1no[n+]2[O-],85.7% (inactive)
12,CCOC(=O)N1CCN(CCCCOc2ccc(C(C)(C)CC)cc2)CC1,79.1% (inactive)
13,COc1cc(C2NC(=O)C(C#N)=C(Nc3cccc(C)c3)S2)ccc1O (configuration not stated),84% (inactive)
14,COc1cc(OC)c(C(=O)/C=C/c2ccc(C(F)(F)F)cc2)c(OC)c1,45.1% (inactive)
15,O=[N+]([O-])c1cccc2cc(S(=O)(=O)O)ccc12,76.9% (inactive)
16,CCOc1cc(CNc2ccc(N3CCOCC3)c(C(=O)O)c2)ccc1OC,106% (inactive)
17,COC(=O)CCCNC(=O)C(=O)c1c(O)c(O)c(C(C)C)c2cc(C)c(-c3c(C)cc4c(C(C)C)c(O)c(O)c(C(=O)C(=O)NCCCC(=O)OC)c4c3O)c(O)c12,11.3% (inactive)
18,O=C(CN1CCN(c2cc3c(cc2F)c(=O)c(C(=O)O)cn3C2CC2)CC1)Nc1nc(-c2ccccc2)cs1,82.1% (inactive)
19,O=C(/C=C/c1ccc(C(F)(F)F)cc1)c1ccc(Nc2nc(NCCO)nc(N3CCOCC3)n2)cc1,15.4% (inactive)
20,S=c1ssnc1-c1ccccn1,-43.5% (active)
21,O=C(NC(Cc1cn(Cc2ccccc2)cn1)C(=O)O)OCC1c2ccccc2-c2ccccc21 (configuration not stated),87.4% (inactive)
22,CC(O)c1nc2c(c(=O)n(C)c(=O)n2C)n1C (configuration not stated),100% (inactive)
23,CC1(C)Cc2c(cn(Cc3ccccc3)c2-c2ccccc2)-c2oncc21,85.7% (inactive)
24,O=C1Nc2ccc(Br)cc2/C1=N/c1n[nH]c(=S)s1,99.2% (inactive)
25,Cc1ccc(S(=O)(=O)Oc2ccc(Br)cc2Br)cc1,41.5% (inactive)
26,Cc1ccc(-n2nnc3c(sc4ccccc43)c2=O)cc1,92.9% (inactive)
27,COc1ccc(-c2nn(-c3cccc(NC(=O)c4ccc(Cl)c(Cl)c4)c3)cc2-c2ccncc2)cc1Cl,89.1% (inactive)
